# Data reported in the supplement of paper PMC9023506.
# Structures can show the parent of a compound that is named as a salt.
# System: Danio rerio larvae (5 dpf)
# Experiment: habituation to 1-s acoustic pulses, difference vs DMSO (percentage points (treated minus DMSO)); higher = more of the behaviour than the DMSO vehicle control
# Details: 10 µM; exposure time: 3 h pre-incubation + 3 h imaging
# Procedure: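 5-dpf wild-type zebrafish larvae were imaged in 96-well plates. They were treated with 190 Tocris FDA-approved drugs at 10 µM (1 µl/ml DMSO) for 3 h before and 3 h during imaging at 28.5 °C, 48 larvae per drug. Automated image analysis gave % time moving and optomotor responses. Values are drug group mean minus DMSO vehicle mean (n=844), in percentage points, for 10 behaviours.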
row,Compound,habituation to 1-s acoustic pulses
1,CC(C)c1nc(N(C)S(C)(=O)=O)nc(-c2ccc(F)cc2)c1/C=C/[C@@H](O)C[C@@H](O)CC(=O)O [Rosuvastatin calcium],0.315
2,C[C@H]1C[C@@H]2[C@H]([C@@H](O)C[C@@]3(C)[C@H]2CC[C@]3(O)C(=O)CO)[C@@]2(C)C=CC(=O)C=C12 [Methylprednisolone],-1.22
3,N#Cc1ccc(C(c2ccc(C#N)cc2)n2cncn2)cc1 [Letrozole],2.44
4,CN1CC(=O)N2[C@H](c3ccc4c(c3)OCO4)c3[nH]c4ccccc4c3C[C@@H]2C1=O [Tadalafil],-1.05
5,CCOC(=O)[C@H](CCc1ccccc1)N[C@H]1CCc2ccccc2N(CC(=O)O)C1=O [Benazepril hydrochloride],3.08
6,CC(=O)Oc1cc2c(s1)CCN(C(C(=O)C1CC1)c1ccccc1F)C2 (stereo not given) [Prasugrel],2.1
7,Cc1nnc(C(C)C)n1C1C[C@H]2CC[C@@H](C1)N2CC[C@H](NC(=O)C1CCC(F)(F)CC1)c1ccccc1 (stereo in doubt) [Maraviroc],2.48
8,N#Cc1ccc2[nH]cc(CCCCN3CCN(c4ccc5oc(C(N)=O)cc5c4)CC3)c2c1 [Vilazodone hydrochloride],-3.73
9,CC(C)(C)NC(=O)[C@@H]1C[C@@H]2CCCC[C@@H]2CN1C[C@@H](O)[C@H](Cc1ccccc1)NC(=O)[C@H](CC(N)=O)NC(=O)c1ccc2ccccc2n1 [Saquinavir mesylate],-0.0249
10,CN(CCOc1ccc(NS(C)(=O)=O)cc1)CCc1ccc(NS(C)(=O)=O)cc1 [Dofetilide],5.42
11,CCCCCCCN(CC)CCCC(O)c1ccc(NS(C)(=O)=O)cc1 (stereo not given) [Ibutilide hemifumarate],2.78
12,COCCc1ccc(OCC(O)CNC(C)C)cc1 (stereo not given) [Metoprolol tartrate],-3.95
13,C=C1[C@H](CO)[C@@H](O)C[C@@H]1n1cnc2c(=O)[nH]c(N)nc21 [Entecavir],3.17
14,COCCCOc1cc(C[C@@H](C[C@H](N)[C@@H](O)C[C@H](C(=O)NCC(C)(C)C(N)=O)C(C)C)C(C)C)ccc1OC [Aliskiren hemifumarate],7.12
15,CCCCc1nc(Cl)c(CO)n1Cc1ccc(-c2ccccc2-c2nnn[nH]2)cc1 [Losartan potassium],0.91
16,CC(=O)O[C@]1(C(C)=O)CC[C@H]2[C@@H]3C=C(C)C4=CC(=O)CC[C@]4(C)[C@H]3CC[C@@]21C [Megestrol Acetate],-2.13
17,CC(c1cc2ccccc2s1)N(O)C(N)=O (stereo not given) [Zileuton],7.12
18,COc1c(C)c2c(c(O)c1C/C=C(\C)CCC(=O)O)C(=O)OC2 [Mycophenolic acid],1.78
19,CN[C@H]1CC[C@@H](c2ccc(Cl)c(Cl)c2)c2ccccc21 [Sertraline hydrochloride],-2.9
20,COc1cc2ncnc(Nc3ccc(F)c(Cl)c3)c2cc1OCCCN1CCOCC1 [Iressa],0.91

row,Compound,habituation to 1-s acoustic pulses
1,O=C1CCc2cc(OCCCCc3nnnn3C3CCCCC3)ccc2N1 [Cilostazol],-0.365
2,CC#C[C@]1(O)CC[C@H]2[C@@H]3CCC4=CC(=O)CCC4=C3[C@@H](c3ccc(N(C)C)cc3)C[C@@]21C [Mifepristone],-0.152
3,CN(C)C(=N)NC(=N)N [Metformin hydrochloride],0.867
4,CNC(=O)c1ccccc1Sc1ccc2c(/C=C/c3ccccn3)n[nH]c2c1 [Axitinib],-2.02
5,COc1cc(N)c(Cl)cc1C(=O)NC1CCN(CCCOc2ccc(F)cc2)CC1OC (stereo not given) [Cisapride],6.52
6,CC(CCc1ccc(O)cc1)NCCc1ccc(O)c(O)c1 (stereo not given) [Dobutamine hydrochloride],1.34
7,CCCc1nc(C(C)(C)O)c(C(=O)O)n1Cc1ccc(-c2ccccc2-c2nnn[nH]2)cc1 [Olmesartan],3.67
8,CC(=O)Nc1ccc(O)cc1 [Acetaminophen],-1.9
9,CN(C)CCc1c[nH]c2ccc(Cn3cncn3)cc12 [Rizatriptan benzoate],-2.41
10,Cc1cccc(C)c1OCC(C)N (stereo not given) [Mexiletine hydrochloride],5.97
11,CN1CCC[C@@H]1CCO[C@](C)(c1ccccc1)c1ccc(Cl)cc1 [Clemastine fumarate],-5.08
12,CC/C(=C(\c1ccccc1)c1ccc(OCCN(C)C)cc1)c1ccccc1 [Tamoxifen citrate],-6.99
13,Cc1nc(Nc2ncc(C(=O)Nc3c(C)cccc3Cl)s2)cc(N2CCN(CCO)CC2)n1 [Dasatinib],-0.705
14,NC(=O)N1c2ccccc2C=Cc2ccccc21 [Carbamazepine],2.65
15,CC1CNc2c(cccc2S(=O)(=O)N[C@@H](CCCNC(=N)N)C(=O)N2CC[C@@H](C)C[C@@H]2C(=O)O)C1 (stereo not given in full) [Argatroban],-0.436
16,Cn1nnc2c(C(N)=O)ncn2c1=O [Temozolomide],4.01
17,CCCCCOC(=O)Nc1nc(=O)n([C@@H]2O[C@H](C)[C@@H](O)[C@H]2O)cc1F [Capecitabine],-3.26
18,COc1cc2nccc(Oc3ccc(NC(=O)C4(C(=O)Nc5ccc(F)cc5)CC4)cc3)c2cc1OC,-4.53
19,CC(C)c1nc(CN(C)C(=O)N[C@H](C(=O)N[C@@H](Cc2ccccc2)C[C@H](O)[C@H](Cc2ccccc2)NC(=O)OCc2cncs2)C(C)C)cs1 [Ritonavir],-0.262
20,Nc1nc(F)nc2c1ncn2[C@@H]1O[C@H](CO)[C@@H](O)[C@@H]1O [Fludarabine],-1.56
